The list is not random: actives were taken first. Their share in the collection is about 2.6%.
PfM18AAP inh = PfM18AAP inhibitors, malaria aminopeptidase, primary screen, biochemical, QFRET, recombinant enzyme. hit rate 1.2% among 290,000. inhibition, % at 7.35 µM. H-Glu-NHMec fluorogenic cleavage. AID 1822, 2009;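 active means inhibition above the campaign mean inhibition over all tested compounds plus 3 SD, cut at about 28% in these data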
Exocytosis inh = LAMP-1 surface exposure blockers, TALL-104 cells – cell-based, flow cytometry, MLPCN library, primary screen. inhibition, % at 10 µM. TALL-104 LAMP-1 surface exposure; cells stimulated with thapsigargin and PMA. hit rate 0.66% among 360,000;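 active means inhibition above about 55%, limit read from the data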
Rce1 inhib = yeast Rce1p protease inhibitors, primary screen, biochemical, fluorescence, cell-free homogeneous; yeast membranes, quenched prenylated peptide cleavage fluorescence; calls only; hit rate 0.27% among 290,000; AID 2563, 2010;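 active means fall in fluorescence gain of 50% or more versus controls, with final raw signal at or below 3038400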
Target sequence (Q03530 whole entry, looked up): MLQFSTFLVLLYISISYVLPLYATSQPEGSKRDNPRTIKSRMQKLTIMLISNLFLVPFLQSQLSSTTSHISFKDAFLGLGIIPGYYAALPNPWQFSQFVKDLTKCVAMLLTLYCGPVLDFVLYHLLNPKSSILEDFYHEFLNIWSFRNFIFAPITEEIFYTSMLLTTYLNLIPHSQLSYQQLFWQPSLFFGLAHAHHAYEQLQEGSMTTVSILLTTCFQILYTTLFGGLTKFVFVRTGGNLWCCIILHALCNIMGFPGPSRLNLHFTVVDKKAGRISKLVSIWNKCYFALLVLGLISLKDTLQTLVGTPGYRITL
Platelet DG rel = inhibitors of platelet dense granule secretion, primary screen, cell-based, MLPCN, human platelets. human platelet-rich plasma, SFLLRN dense granule ATP release, luminescence. inhibition, %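 (compounds screened at 7.5 µM in platelet-rich plasma)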. hit rate 0.22% among 300,000;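 active means mean replicate score, as percent of positive control, at or above 50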
ABHD5 PLIN5 PPI = ABHD5-PLIN5 interaction inhibitors, primary screen, cell lysate, split luciferase complementation, luminescence | hit rate 0.78% among 360,000 | inhibition, % at 4 µM | Perilipin-5 (Homo sapiens) + 1-acylglycerol-3-phosphate O-acyltransferase ABHD5 (Homo … | Split G. princeps luciferase complementation, 4 h | AID 602281, 2012;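 active means inhibition above the mean inhibition across every tested compound plus 3 SD, cut at about 22% in these data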
ABHD5 PLIN5 conf = ABHD5-PLIN5 interaction inhibitors, confirmation, biochemical, luminescence; shares compounds with ABHD5 PLIN5 PPI; inhibition, % at 4 µM; hit rate 67% among 2,200; AID 651612, 2012; in the data active means inhibition above about 23%
HNF4 split-luc = HNF4 dimerization inhibitors, counter-screen for ABHD5-PLIN5 interaction inhibitor project, biochemical, split-luciferase complementation, luminescence. hit rate 77% among 2,200. AID 651674, 2012. inhibition, % at 4 µM. shares compounds with ABHD5 PLIN5 PPI;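 active means mean inhibition across replicate wells exceeding the computed hit threshold, cut at about 13% in these data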;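 further: light from luciferase halves that rejoin when HNF4 fusion proteins dimerize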
Of the large screens only hits and unclear results are named; the others gave an inactive call (follow-up assays come after a bar, where shown).

CC(=O)N1CCc2cc(S(=O)(=O)CCC(=O)N3CCc4ccccc4C3)ccc21	none
COc1ccccc1NCC(O)Cn1c2ccccc2c2ccccc21 (stereo not given)	none (no result: Rce1 inhib)
O=C(O)c1cccc(NC2=C(Cl)C(=O)c3ccccc3C2=O)c1	ABHD5 PLIN5 PPI 37.9 (no result: Rce1 inhib) | ABHD5 PLIN5 conf 38.1 | HNF4 split-luc 23.9
O=c1c(C(c2ccc(O)cc2)c2c(O)nc3n(c2=O)CCS3)c(O)nc2n1CCS2	ABHD5 PLIN5 PPI 53.1 | ABHD5 PLIN5 conf 89.5 | HNF4 split-luc 79.3
O=C1C=CC(O)(c2cc(=O)c3c(O)cc(O)cc3o2)C=C1	ABHD5 PLIN5 PPI 89.0 | ABHD5 PLIN5 conf 101.3 | HNF4 split-luc 106.1
CC(C)n1c(=O)[nH]c2ccccc21	none
CCCN(CCC)C(=O)c1cn(CC)c2ccc(S(=O)(=O)N3CCCCC3)cc2c1=O	none
CCOc1ccc2nc(Cl)c(/C=C/C(=O)c3ccco3)cc2c1	ABHD5 PLIN5 PPI 34.1 | ABHD5 PLIN5 conf 93.4 | HNF4 split-luc 91.9
O=[N+]([O-])c1cc(S(=O)(=O)C(F)(F)F)ccc1Sc1nc2ccccc2[nH]1	ABHD5 PLIN5 PPI 53.9 | ABHD5 PLIN5 conf 59.1 | HNF4 split-luc 78.6
CNCCCOc1ccc(C)cc1OC	ABHD5 PLIN5 PPI 56.7 | ABHD5 PLIN5 conf inactive | HNF4 split-luc inactive
Cc1ccc(-n2nc3c(N4CCC(C(=O)NCCc5ccco5)CC4)nnc(C)c3c2C)cc1	ABHD5 PLIN5 PPI 30.2 | ABHD5 PLIN5 conf inactive | HNF4 split-luc inactive
CCN1CCN(c2cc(N3CCc4ccccc4C3)c(F)cc2[N+](=O)[O-])CC1	ABHD5 PLIN5 PPI 25.8 | ABHD5 PLIN5 conf inactive | HNF4 split-luc inactive
CC(=O)NC1C(=O)N=C(SCC(=O)NC(C)c2ccccc2)NC1=O (stereo not given)	none
Cc1ccc(-c2oc3ncnc(N)c3c2-c2ccc(C)cc2)cc1	ABHD5 PLIN5 PPI 24.3 | ABHD5 PLIN5 conf inactive | HNF4 split-luc inactive
O=C(C1CCCO1)N1CCN(Cc2c(O)ccc3ccccc23)CC1 (stereo not given)	ABHD5 PLIN5 PPI 40.6 | ABHD5 PLIN5 conf 71.9 | HNF4 split-luc 101.9
CN(C)Cc1c(O)ccc2c1O/C(=C\C=C\c1ccccc1)C2=O	ABHD5 PLIN5 PPI 29.1 | ABHD5 PLIN5 conf inactive | HNF4 split-luc 24.2
C=CC[C@H](CC(=O)N(CCO)Cc1ccccc1)C(=O)N[C@@H](C)COC(=O)[C@H](CC=C)CC(=O)OC(C)(C)C	none (no result: PfM18AAP inh, Rce1 inhib, Platelet DG rel)
CCOc1cc(S(=O)(=O)n2cc(-c3ccc(F)cc3)c(N)n2)cc(OCC)c1OCC	none
Cc1ccc(-n2nc(C)c3c(C)c(CCC(=O)Nc4ccc(CN5CCCC5)cc4)c(C)nc32)cc1	ABHD5 PLIN5 PPI 29.0 | ABHD5 PLIN5 conf inactive | HNF4 split-luc inactive
CC1CCC/C=C/C(=O)c2c(O)cc(O)cc2CC(=O)O1 (stereo not given)	ABHD5 PLIN5 PPI 31.6 (no result: PfM18AAP inh) | ABHD5 PLIN5 conf 53.6 | HNF4 split-luc 69.7
O=C(COc1cc(Cl)ccc1Cl)Nc1nnc(CC(=O)N2CCOCC2)s1	none (no result: Rce1 inhib, Platelet DG rel)
CC[C@@H]1CC=C[C@H]2[C@H]1C(=O)N(Cc1ccccc1)[C@H]2c1ccoc1	ABHD5 PLIN5 PPI 23.5 (no result: PfM18AAP inh) | ABHD5 PLIN5 conf 36.7 | HNF4 split-luc 34.7
O=C1C=C(NC2=CC3OC(c4ccccc4)OCC3OC2=O)CCC1 (stereo not given)	ABHD5 PLIN5 PPI 26.4 | ABHD5 PLIN5 conf 86.6 | HNF4 split-luc 95.5
CC(C)(C)c1nc(SCC(=O)Nc2ccc(N3CCOCC3)cc2)c2ccccc2n1	none
O=C(CNC(=O)c1ccccc1)NCC(=O)OCC(=O)c1ccc(F)cc1	none
COc1ccc(OC)c(CNn2c(-c3ccccc3F)nc3ccccc3c2=O)c1	none
Cc1cc(C)c2nc(SCC(=O)NC(=O)c3cccn3C)cc(C)c2c1	none
Cc1cc(C(=O)N/N=C/c2ccc(N(C)C)cc2)c2ccccc2n1	none
O=C(Nc1oc2ccccc2c(=O)c1-c1ccccc1)c1ccco1	none (no result: PfM18AAP inh, Rce1 inhib, Platelet DG rel)
C/C(=N\Nc1nnc(-c2ccccc2)c(-c2ccccc2)n1)c1cccc([N+](=O)[O-])c1	none (no result: Rce1 inhib)
CC(=O)N1CCN(c2cc(N3CCCC3)c(F)cc2[N+](=O)[O-])CC1	none
O=C(Nc1ccc2nc3n(c(=O)c2c1)CCCCC3)c1c(F)ccc([N+](=O)[O-])c1F	ABHD5 PLIN5 PPI 36.0 | ABHD5 PLIN5 conf 60.9 | HNF4 split-luc 56.1
Cc1ccccc1CS(=O)(=O)c1ncc(Cl)c(C(=O)Nc2ccc(F)cc2)n1	ABHD5 PLIN5 PPI 77.5 | ABHD5 PLIN5 conf 88.7 | HNF4 split-luc 90.2
CC1CCCC(C)N1CCCNC(=O)Cn1cc2c(n1)CCCC2 (stereo not given)	none
Cc1ccc(S(=O)(=O)CCC(=O)c2cccc([N+](=O)[O-])c2)cc1	ABHD5 PLIN5 PPI 33.2 | ABHD5 PLIN5 conf 64.9 | HNF4 split-luc 98.0
Cc1ccc(C(=O)c2coc3c2C(=O)C(=O)c2ccccc2-3)cc1	ABHD5 PLIN5 PPI 85.1 (no result: Rce1 inhib) | ABHD5 PLIN5 conf 93.6 | HNF4 split-luc 64.6
Cc1c(NC(=O)C(=O)/C=C(\O)c2ccc(Br)cc2)c(=O)n(-c2ccccc2)n1C	none
CCN(CC)C(=O)c1ccc(Nc2nnc(-c3ccc(O)cc3)c3ccccc23)cc1	none
Nc1ccccc1SC(CC(=O)c1ccccc1)c1cccc([N+](=O)[O-])c1 (stereo not given)	ABHD5 PLIN5 PPI 75.9 (no result: PfM18AAP inh, Rce1 inhib, Platelet DG rel) | ABHD5 PLIN5 conf 38.5 | HNF4 split-luc 100.0
CC1CN(C2=CC(=O)CCC2)CC(C)O1 (stereo not given)	ABHD5 PLIN5 PPI 30.9 | ABHD5 PLIN5 conf inactive | HNF4 split-luc 13.0
CCn1c(=O)cc(C(=O)OC)sc1=Nc1ccc(F)c(F)c1	ABHD5 PLIN5 PPI 27.4 | ABHD5 PLIN5 conf 59.3 | HNF4 split-luc 39.7
C=CCNC(=O)/C(C#N)=C/c1cc(Br)ccc1OC	ABHD5 PLIN5 PPI 43.1 | ABHD5 PLIN5 conf 56.2 | HNF4 split-luc 45.2
O=C1Cc2ccccc2Sc2ccccc21	ABHD5 PLIN5 PPI 39.0 | ABHD5 PLIN5 conf inactive | HNF4 split-luc 12.4
CCOC(=O)C(C(=O)OCC)C1OC(=O)c2cc3c(cc21)C(=O)OC3C(C(=O)OCC)C(=O)OCC (stereo not given)	ABHD5 PLIN5 PPI 31.7 | ABHD5 PLIN5 conf 42.1 | HNF4 split-luc 28.0
CCN1CCC(C(=O)NC(c2ccc(F)cc2)c2ncccc2C)CC1 (stereo not given)	none (no result: PfM18AAP inh, Rce1 inhib, Platelet DG rel)
COCCCNc1nc2c(-c3ccc(C)cc3)nnn2c2ccccc12	Exocytosis inh inconclusive
COc1ccc2c(c1)CCc1cc(C(=O)O)sc1-2	Rce1 inhib inconclusive

Screens (PubChem BioAssay)
